EBV LMP1 NFkB – reduces LMP1-driven NF-kappaB luciferase signal. LMP1-induced NF-kappaB luciferase reporter cells, luminescence. inhibition, % at 12.5 µM. actives 0.69% (n = 350,000); in the data active = inhibition above about 41%; inconclusive = no clear call, values can overlap the other calls
TRPM1 prom inh – inhibitors of MITF-driven TRPM1 promoter in melanoma cells; SK-MEL-5 TRPM1 promoter luciferase, 24 h; inhibition, % at 12.5 µM; actives 0.83% (n = 330,000);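 active = mean inhibition across replicates of 60% or more, whatever share of single replicates reaches that level; inconclusive = some that reach 60%, reason not given; inactive = mean inhibition across replicates below 60%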
Shn3 3UTR inh – reduces Shn3 3'UTR luciferase signal in osteoblasts; AID 588674; Clone20 osteoblast Shn3 3'UTR firefly luciferase, 24 h; inhibition, % at 12.5 µM; actives 0.52% (n = 360,000);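 active = mean inhibition of at least 75% with every replicate also reaching 75%; inconclusive = mean inhibition at least 75% but some replicate below; inactive = mean inhibition below 75%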
LGR2 inh – Drosophila LGR2 receptor signaling inhibition. actives 0.35% (n = 380,000). inhibition, % at 9.99 µM. AID 720647. HEK293 LGR2, CRE-luciferase, bursicon-stimulated, 4 h;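 active = drop in luminescence signal, shown as inhibition above about 50% in the replicate tests, limit read from the data, passing the limit was not always enough; inconclusive = probably only some replicates passing the limit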;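 note: agonist challenge used bursicon conditioned medium at about half maximal strength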
PAX8 inh HTS – inhibitors of PAX8 transcriptional activity in RMG-I cells; RMG-I TPO-luciferase reporter, SteadyGlo, 24 h; inhibition, % at 12.6 µM; actives 1.2% (n = 360,000); AID 652154;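 active = mean replicate inhibition at least 60% with every replicate also reaching 60%; inconclusive = only one of the two criteria is met; inactive = mean below 60% and not all replicates reaching 60%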;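 note: luciferase light reporting Pax8 driven TPO promoter activity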
EWS-Fli block – EWS/Fli transcriptional activity inhibition. actives 0.67% (n = 350,000). A673 NR0B1-luciferase reporter, viability-normalised. inhibition, % at 12.6 µM;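 active = mean inhibition of at least 50% after viability correction, with every replicate also passing that limit; inconclusive = mean reaches 50% but only one of two replicates passes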;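 note: firefly luciferase signal divided by Alamar Blue viability fluorescence both relative to DMSO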
Numbers stand for hits; . = inactive; ? = inconclusive; / = not tested or not shown; ! = not active in a repeat. Shown are actives, neighbours in structure and some others; about 2.2% of the full set was active somewhere.

SMILES	EBV LMP1 NFkB	TRPM1 prom inh	Shn3 3UTR inh	LGR2 inh	PAX8 inh HTS	EWS-Fli block
CCC(=O)OCC(=O)N=c1sccn1Cc1ccc(C)cc1	.	.	.	.	.	/
CN1C(=O)c2cc(NC(=O)c3ccc(Cl)cc3)ccc2OC[C@@H]2O[C@H](CC(=O)O)CC[C@@H]21	/	/	/	.	.	.
C[C@H](CO)N1C[C@H](C)[C@@H](CN(C)C(=O)C2CCCCC2)Oc2ncc(C#CC3CC3)cc2C1=O	/	/	/	.	/	.
O=[N+]([O-])c1cc(-c2ccccc2)cc([N+](=O)[O-])c1O	.	.	.	.	/	.
C[C@H](CO)N1C[C@H](C)[C@H](CN(C)S(=O)(=O)c2cccs2)Oc2c(NC(=O)c3ccncc3)cccc2C1=O	/	/	/	.	/	.
Nc1ccc2ccc(NS(=O)(=O)N3CCCCC3)cc2c1	/	/	/	.	.	56
C[C@H](CO)N1C[C@H](C)[C@H](CN(C)S(=O)(=O)c2ccccc2F)OCc2ccccc2-c2c(n(C)c3ccccc23)C1=O	/	/	/	.	.	.
C[C@H]1CCCCO[C@H](CN(C)C(=O)NC2CCCCC2)[C@@H](C)CN([C@@H](C)CO)C(=O)c2cc(NC(=O)NC3CCCCC3)ccc2O1	/	/	/	.	66	.
C[C@@H]1CN([C@H](C)CO)S(=O)(=O)c2ccc(C#Cc3ccccn3)cc2O[C@H]1CN(C)Cc1ccccc1	/	/	/	.	/	.
C=CCN1C(c2ccccc2)=CS/C1=C(\C#N)c1nnc2n1CCCCC2	.	.	.	/	/	/
CCOC(=O)C1=C(C)N(C)C(=O)NC1c1ccccc1OC (configuration not stated)	40.4	.	.	/	/	/
C/C(=N\NC(=O)C1COc2ccccc2O1)c1ccccn1 (configuration not stated)	.	83	.	.	.	/
C[C@@H]1CN([C@@H](C)CO)C(=O)c2cccc(NS(=O)(=O)c3ccc(F)cc3)c2O[C@H]1CN(C)Cc1ccc(-c2ccccc2)cc1	/	/	/	.	78	.
CCCn1c(/C=N/Nc2nc3ccccc3[nH]2)nc2ccccc21	47	.	.	.	.	.
CCN(CC)S(=O)(=O)c1ccc(C)c(NC(=O)CNc2cccc(S(=O)(=O)N3CCOCC3)c2)c1	.	.	.	.	.	.
Cc1ccc(C2(c3ccccc3)NC(=O)N(CC(=O)NCc3ccccc3)C2=O)cc1C (configuration not stated)	70	.	.	.	.	.
Cc1ccc(S(=O)(=O)N(C)C[C@H]2Oc3ccc(NC(=O)CCC(F)(F)F)cc3CC(=O)N([C@H](C)CO)C[C@@H]2C)cc1	/	/	/	.	.	.
C[C@@H]1CCCCO[C@H](CN(C)C(=O)Nc2ccc(F)cc2)[C@@H](C)CN([C@@H](C)CO)C(=O)c2cc(NC(=O)NC3CCCCC3)ccc2O1	/	/	/	.	66	.
O=C(NCCc1c[nH]c2ccccc12)c1ccc2nc[nH]c2c1	.	.	.	.	.	.
COc1ccc(C#Cc2ccc3c(c2)[C@@H]2[C@@H](CCN2C(=O)C2CC2)[C@@H](CO)N3)cc1	/	/	/	.	.	.
COc1ccccc1/C=C/C(=O)/C=C/c1ccccc1O	.	66	.	.	.	.
C[C@H]1CCCCO[C@@H](CN(C)Cc2ccccc2)[C@@H](C)CN([C@@H](C)CO)C(=O)c2cc(NC(=O)Nc3ccccc3)ccc2O1	/	/	/	.	.	.
Cc1ccc(S(=O)(=O)Nc2cccc3c2O[C@H](CN(C)S(=O)(=O)c2ccc(C)cc2)[C@H](C)CN([C@H](C)CO)C3=O)cc1	/	/	/	.	.	.
O=C(O)c1ccccc1Nc1cccc(OCc2ccc3ccccc3n2)c1	82	.	.	.	.	.
COc1ccc(NC(=O)Nc2ccc3c(c2)C(=O)N([C@@H](C)CO)C[C@@H](C)[C@H](CN(C)S(=O)(=O)c2ccccc2)OCCCC[C@@H](C)O3)cc1	/	/	/	.	.	.
SMILES	EBV LMP1 NFkB	TRPM1 prom inh	Shn3 3UTR inh	LGR2 inh	PAX8 inh HTS	EWS-Fli block
C[C@@H]1CCCCO[C@@H](CN(C)C(=O)Nc2ccc(C(F)(F)F)cc2)[C@@H](C)CN([C@H](C)CO)C(=O)c2cc(NS(=O)(=O)c3ccc(Cl)cc3)ccc2O1	/	/	/	.	82!	.
CC(C)NC(=O)N(C)C[C@H]1Oc2ccc(NC(=O)CCC(F)(F)F)cc2CC(=O)N([C@@H](C)CO)C[C@H]1C	/	/	/	.	.	.
CO[C@@H]1CN(C)C(=O)c2ccc(NC(=O)c3cccc(F)c3)cc2OC[C@H](C)N(C)C[C@@H]1C	/	/	/	.	/	.
O=C(C[C@@H]1CC[C@H](NC(=O)c2ccccc2)[C@@H](CO)O1)Nc1ccc(-c2ccccc2)cc1	/	/	/	.	.	.
CCCC(=O)NC(c1ccc(Cl)cc1Cl)c1ccc2cccnc2c1O (configuration not stated)	62.8	65.6	92.4	.	80.2	.
O=[N+]([O-])/C=C/c1c(OCc2ccccc2)ccc2ccccc12	.	98	/	/	/	/
O=c1c2c(-c3ccccc3)csc2nc2c3ccccc3c(NCCN3CCOCC3)nn12	.	.	.	64	.	.
C[C@H]1COC(=O)[C@H](NC(=O)OCC2c3ccccc3-c3ccccc32)C/C=C\C[C@H](CC(=O)N(CCO)Cc2ccccc2)C(=O)N1	.	.	?	.	.	.
COc1ccccc1S(=O)(=O)N1CC[C@@H]2[C@H](CO)Nc3ccc(-c4ccccc4)cc3[C@@H]21	/	/	/	.	.	.
COc1ccc2c3c([nH]c2c1)[C@H](CO)N(C(=O)Nc1c(C)noc1C)CC31CCN(CC2CCCCC2)CC1	/	/	/	.	/	.
Cc1nc2c(C)c(C)c(C)c(C)c2nc1C	/	/	.	.	.	.
O=Nc1c2cc(-c3ccccc3)[nH]nc-2c2ccccc12	.	.	.	?	.	63
COc1ccc(OC)c(N/C=C/C(=O)c2ccccc2)c1	72	.	.	96	78	81
CCOc1ccccc1C(=O)Nc1c[nH]c(=O)[nH]c1=O	.	.	.	.	.	.
N=c1n(CC(=O)c2ccc([N+](=O)[O-])cc2)c2ccccc2n1Cc1ccccc1	.	85	.	.	.	/
Nc1ncnc2c(C3OC(CO)C(O)C3O)c[nH]c12 (configuration not stated)	91.8	/	93.0	100.5	117.7	.
Cc1cc(C2=NNC(=NC3CC3)SC2)c(C)n1-c1ccccc1F	78	99	98	95	102	94
CC(C)NC(=O)Nc1ccc2c(c1)C(=O)N([C@@H](C)CO)C[C@@H](C)[C@H](CN(C)C(=O)CCC(F)(F)F)OCCCC[C@H](C)O2	/	/	/	.	.	/
CC(C)NC(=O)N[C@H]1CC[C@@H](CCNC(=O)C2CCCC2)O[C@H]1CO	/	/	/	.	.	.
CCC(C)Nc1nc(Cl)nc(N(C#N)CN2C(=O)c3ccccc3S2(=O)=O)n1 (configuration not stated)	.	69	.	.	.	.
COc1cccc(/C=N/Nc2ncnc3scc(-c4ccccc4)c23)c1O	81	70	85	.	76	/
CCOC(=O)c1c(NC(=O)C2c3ccccc3Oc3ccccc32)sc(C(C)=O)c1C	.	.	89	.	/	.
COc1ccc(Nc2nc(N3CCCC3)c3ccccc3n2)cc1	.	.	87	/	/	/
CCN(CC)S(=O)(=O)c1cccc(NC(=O)CNc2cccc(S(=O)(=O)N3CCOCC3)c2)c1	.	.	88	.	/	/
CNC(=O)c1nnsc1S(=O)(=O)c1ccc(Cl)cc1	68	85	99	103	107	58
Cc1cc(C)c2c(c1)/C(=N/NC(=O)c1cc(C)oc1C)CCC2	.	.	.	.	99	.
CO[C@H]1CN(C)C(=O)c2ccc(NC(=O)C3CCCC3)cc2OC[C@H](C)NC[C@@H]1C	/	/	/	.	/	/
